Screens as filed in PubChem.
Rows were chosen to be rich in hits. Some 21% of all compounds tested hit in one or more screens of this group.
D3 antag – blocks the human D3 dopamine receptor; P35462; D3R cells, DiscoveRx beta-arrestin luminescence, antagonist mode; active compounds read low; max response, negative = inhibition, %; actives 2.5% (n = 360,000); AID 652054; in the data active means max response below about -50%; inconclusive means no clear call, values can overlap the other calls; further: on the % scale 0 is the no-effect control and ±100 the full control effect
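Cells expressing the human receptor were seeded at 1500 cells/well, incubated overnight at 37 degrees C in 5% CO2, then exposed to library compounds with dopamine controls for 90 minutes at 37 degrees C before luminescent detection.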
DT40 TDP1 no CPT – qHTS for Inhibitors of human tyrosyl-DNA phosphodiesterase 1 (TDP1): qHTS in cells in absence of CPT. DT40 Tdp1-/- hTDP1 cells, no CPT, ATP luminescence, 48 h. Potency, µM (titrated, usually from 46.2 µM), for inactives: at the top dose activity change, negative = growth inhibition, usual class: inhibitors. actives 15% (n = 420,000); further: potency means the concentration at half of the fitted maximal effect; on the % scale 0 is the no-effect control and ±100 the full control effect; nearly all actives have a fitted effect of over 55% in size
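Stably hTDP1-transfected Tdp1-null chicken DT40 cells were treated with library compounds minus camptothecin and grown for at least 48 hr at 37 °C, after which cellular ATP was quantified by luminescence.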
DT40 TDP1 CPT – growth inhibition of DT40 Tdp1-/-;hTDP1 cells with camptothecin (screen for TDP1 inhibitors). Potency, µM (series often up to 46.2 µM), without a hit: at the top dose activity change, negative = growth inhibition, most hits filed as inhibitors. chicken DT40 Tdp1-/-;hTDP1 cells + 20 nM CPT, ATP luminescence, 48 h. AID 686979. actives 12% (n = 420,000); further: potency means the concentration at half of the fitted maximal effect; on the % scale 0 is the no-effect control and ±100 the full control effect; nearly all actives have a fitted effect of over 55% in size
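Chicken DT40 Tdp1-/- cells stably complemented with human TDP1 were seeded at 400 cells/well in medium containing 20 nM camptothecin, exposed to pin-transferred compounds, and grown at 37 °C for at least 48 hr. Viability was read as ATP luminescence.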
IL-1B inflam inh – inflammasome signaling inhibition, IL-1 beta readout | activity change, % at 57.5 µM | actives 4.7% (n = 360,000) | AID 743279 | THP-1 LPS/ATP IL-1B secretion, AlphaLISA, 16 h; active compounds read low; in the data active means activity change below about -50%; inconclusive means mostly about -30% to -49%; further: on the % scale 0 is the no-effect control and ±100 the full control effect
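Secreted IL-1B measured by AlphaLISA bead assay after 16 h compound exposure of THP-1 cells; compounds (final up to 57.5 uM) added 1 h before LPS (250 ng/mL) and ATP (1.25 mM) stimulation; lower signal means less secretion.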
ClpP mod – qHTS Assay for Activators of ClpP; ATP-dependent Clp protease proteolytic subunit (Bacillus subtilis (strain 168)), P80244; purified B. subtilis ClpP, FRET peptide cleavage, 20 min; Potency, µM (doses to about 57.5 µM), for the others: at the highest dose activity change, negative = active; actives 1.9% (n = 340,000); active means well fitted falling curve with a large enough effect; inconclusive means small, poorly fitted or top-dose-only effect; inactive means no such curve, though single readings can be large or run the other way; further: potency means the concentration at half of the fitted maximal effect; the source files actives as falling curves though it sought activators and does not explain the sign; nearly all actives have a fitted effect of over 65% in size
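Buffer: 100 mM Tris/HCl pH8, 100 mM KCl, 0.05% low protease BSA, 2.5% glycerol, 0.01% Tween-20. ClpP 10 microg/mL final; 20 min RT; delta FRET normalized to ADEP and DMSO controls.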
D3 ag – agonists of human D3 dopamine receptor | P35462 | D3R DiscoveRx beta-arrestin cells, luminescence, 90 min | max activation, % | actives 0.58% (n = 410,000) | AID 652048; in the data active means max activation above about 30%; further: 0% is about no effect
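Agonist mode: compounds and dopamine controls were applied to plated cells for 90 min at 37 degrees C after an overnight attachment at 1500 cells/well. Luminescent read-out followed 30 - 60 minutes at room temperature with DiscoveRx detection reagent.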
Starred values were filed as active, the others as inactive; ? = inconclusive; nt = no result given. Unless noted, the call rests on the fitted dose curve; in most records, active means well fitted inhibition curve with a large enough effect; inconclusive means small, poorly fitted or top-dose-only effect; inactive means flat fitted curve, though single readings scatter.

SMILES	D3 antag	DT40 TDP1 no CPT	DT40 TDP1 CPT	IL-1B inflam inh	ClpP mod	D3 ag
Cc1ccc(NC(=O)Cn2c(SCc3cccc(F)c3)nc3ccncc32)c(C)c1	nt	?	?	nt	-21%	0
O=C(CSc1ccc2c(c1)OCCO2)Nc1ncccc1O	12	-28%	-11%	7	-1%	2
CC(=O)c1cccc(N(CC(=O)NC2CCCCC2)C(=O)CNC(=O)c2cccs2)c1	-2	-2%	-11%	5	nt	6
CCOc1ccc(C(=O)NCC(c2ccco2)S(=O)(=O)c2ccc(C)cc2)cc1 (configuration not stated)	nt	?	?	nt	-1%	1
Cc1ccc(S(=O)(=O)N2CCCN(C)c3nc4ccccc4nc32)cc1	-24	16µM*	?	-2	-28%	-3
CSc1ccccc1NC(=O)C1=COCCO1	2	23%	-11%	-12	0%	1
COC(=O)C1=CN(c2cccc(C(F)(F)F)c2)C=C(C(=O)OC)C1c1ccc(O)c(OC)c1	-5	?	?	-51*	-9%	-5
CC(C)(C)OC(=O)NCCCC[C@H](NC(=O)c1nc[nH]c1C(=O)N[C@@H](CCCCNC(=O)OC(C)(C)C)C(=O)OC(C)(C)C)C(=O)OC(C)(C)C	27	23µM*	15µM*	-24	1%	7
CCOC(=O)/C(=C/c1ccc(OC(=O)c2ccncc2)cc1)C(C)=O	10	?	?	0	nt	2
Cn1c(NCCN2CCCC2)nc2cc(-c3cccc(C(F)(F)F)c3)sc2c1=O	8	?	?	-7	-19%	-1
CCOC(=O)c1[nH]c2cc3c(cc2c1NC(=O)CN1CC(C)CC(C)C1)OCO3 (configuration not stated)	4	26µM*	?	-17	2%	-4
Nc1nc2ccccc2n1C(=O)c1ccc(F)cc1	?	18µM*	?	-9	nt	-10
Cc1ccccc1-c1nc2c(c(SCc3cccc(Cl)c3)n1)Cc1c(CO)cnc(C)c1O2	nt	2%	?	nt	0%	5
Cc1ccc(N=Nc2ccc(O)cc2)c(Br)c1	9	4%	4%	-86*	0%	0
CCOC(=O)[C@]12CCCC=C1N(Cc1ccc3c(c1)OCO3)C(=O)[C@H](CC(=O)NCC13CC4CC(CC(C4)C1)C3)C2	-8	23µM*	?	-9	1%	1
CCOC(=O)N1CCN(S(=O)(=O)c2ccc(C(=O)Nc3nc4ccc(F)cc4s3)cc2)CC1	-4	6.5µM*	8.2µM*	-19	6%	6
COCCNc1ccc([N+](=O)[O-])cc1C(=O)NC1CCCc2ccccc21 (configuration not stated)	-12	?	-27%	-23	nt	2
Cc1ccc(O)c(-c2[nH]ncc2C(=O)c2ccc(Cl)cc2)c1	-25	-21%	-24%	-86*	nt	-11
CCCCc1nn2c(=O)cc(COC(=O)c3cccc(NC(=O)c4cccc(C)c4)c3)nc2s1	nt	0%	9%	nt	-3%	10
O=C(C(=O)N1CCN(c2ccccc2)CC1)c1cn(CC(=O)N2CCCCCC2)c2ccccc12	8	?	-15%	-3	1%	2
Cc1ccc(NC(=O)c2cccc(S(=O)(=O)N(C)c3ccccc3)c2)cc1S(=O)(=O)N1CCOCC1	25	23µM*	23µM*	0	-11%	-3
CC(C)c1cnc2c(c1SCc1cccc(C(F)(F)F)c1)c(=O)n(C)c(=O)n2C	nt	23µM*	?	nt	-10%	10
Cc1cc(C(=O)N2CCCC(CO)(Cc3ccc(F)cc3)C2)c(C)o1 (configuration not stated)	-10	23µM*	23µM*	-25	-24%	-3
Oc1ccc(-c2nc3ccccc3s2)cc1	6	-16%	?	14	5%	-8
COC(=O)c1ccccc1NC(=O)c1oc2ccc3c(c2c1C)C(=O)CC(C)(C)O3	nt	-6%	0%	nt	-18%	7
COCCNc1nc(-c2ccccc2C)nc2ccccc12	nt	18µM*	?	nt	nt	nt
